Assay results reported in PubChem BioAssay (NCATS).
Inconclusive results are not listed. Calls of active or inactive are those of the source. Unless noted, calls come from the whole dose curve; as a rule, active = well fitted curve in the direction sought with a large enough effect; inconclusive = small, poorly fitted or top-dose-only effect, or another doubt; inactive = no such curve, though single readings can be large; an effect the other way counts as inactive or inconclusive.

Tests used:
[1] = NS1 protein of Zika virus - qHTS assay to identify small molecule inhibitors in human HEK 293 cells (AID 1347053); note: series mostly up to about 46 µM; nearly all actives have a fitted effect of over 55% in size
Procedure, shortened: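 HEK 293 cells pretreated with compound for 1 h, then infected with ZIKV MR766 (MOI 0.5) for 24 h at 37 C. NS1 detected by TR-FRET with two anti-NS1 antibodies; normalized to uninfected (0%) and infected (100%) wells.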

[2] = target: T1, Tyrosine-protein phosphatase non-receptor type substrate 1 (Homo sapiens) + Leukocyte surface antigen CD47 (Homo sapiens) (UniProt P78324+Q08722); assay: CD47-SIRPalpha protein protein interaction - LANCE assay qHTS validation (AID 1347057; active = well fitted curve in the direction sought with a large enough effect in the signal ratio, with a control signal flat, not every such curve was filed as active; the % refers to the signal ratio; note: series mostly up to about 38 µM)
Procedure, shortened: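 First, His-tagged CD47 and Eu-labelled anti-His antibody met the compound for 30 min; next, site-specifically biotinylated SIRPalpha was added for 30 min; finally streptavidin-APC was added before reading the TR-FRET ratio.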

[3] = target: Parathyroid hormone/parathyroid hormone-related peptide receptor (Homo sapiens) (UniProt Q03431); assay: qHTS for PTHR1 Agonists: Optimization Screen against the NCGC LOPAC library (AID 1347079);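 note: GloSensor cAMP luminescence in HEK-293 GP2 cells expressing human PTHR1 with IBMX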
Procedure, shortened: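 Compounds were tested across a qHTS titration. PTHR1-expressing GP2 cells report cAMP rises via GloSensor luminescence after 1 hr compound exposure at 37C with IBMX present.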

[4] = target: N-terminal Xaa-Pro-Lys N-methyltransferase 1 (Homo sapiens) (UniProt Q9BV86); assay: qHTS Assay for Inhibitors of N-terminal methyltransferase 1 (NTMT1): LOPAC validation of the NTMT1 SAHH-coupled ThioGlo3 Assay (AID 1347143);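 note: SAH from peptide methylation measured as thiol fluorescence via SAHH coupling and ThioGlo3; nearly all actives have a fitted effect of over 70% in size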; note: potency is the fitted concentration of half-maximal effect
Procedure, shortened: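 Recombinant human NTMT1 (125nM) was pre-incubated 1 min at room temperature with compounds over a concentration range, then a mix of 100uM SAM, 10uM SAHH and 15uM ThioGlo3 (concentrations in added reagent) was added. ThioGlo3 fluorescence (ex 340/em 450nm) after 30 min was normalized to the initial reading.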

[5] = tested on: Zika virus NS2B-NS3 protease (unlinked); assay: Optimization of GU AMC qHTS for Zika virus inhibitors: Unlinked NS2B-NS3 protease assay (AID 1347151); note: nearly all actives have a fitted effect of over 80% in size; note: potency is the fitted concentration of half-maximal effect
Procedure, shortened: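 In this qHTS, compounds acted on 25 nM unlinked Zika NS2B–NS3 in pH 8.0 Tris/Tween buffer. Cleavage of an AMC peptide ran 15 min at room temperature, to about 20% conversion.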

[6] = target: T1, Tyrosine-protein phosphatase non-receptor type substrate 1 (Homo sapiens) + Leukocyte surface antigen CD47 (Homo sapiens); assay: CD47-SIRPalpha protein protein interaction - HTRF assay qHTS validation (AID 1347058; active = well fitted curve in the direction sought with a large enough effect in the signal ratio, not every such curve was filed as active; the % refers to the signal ratio;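 note: recombinant soluble extracellular CD47 with His tag and biotinylated SIRPalpha domains; series mostly up to about 38 µM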)
Procedure, shortened: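 TR-FRET read (Ch1/Ch2 ratio) of soluble extracellular CD47 and Avi-biotinylated SIRPalpha domains in PBS pH 7.4 with 0.05% IGEPAL; 7-point compound titration. Sequential 30 min room-temperature steps; non-biotinylated SIRPalpha as control inhibitor.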

[7] = target: T1, Tyrosine-protein phosphatase non-receptor type substrate 1 (Homo sapiens) + Leukocyte surface antigen CD47 (Homo sapiens); assay: CD47-SIRPalpha protein protein interaction - Alpha assay qHTS validation (AID 1347059);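 note: bead proximity luminescence from CD47 binding SIRPalpha after compound preincubation with SIRPalpha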
Procedure, shortened: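 Biotinylated Avi-tagged SIRPalpha (25 nM) preincubated 30 min with compound, then His-tagged CD47 (12.5 nM) added 30 min; AlphaScreen with Ni-NTA acceptor and streptavidin donor beads. PBS pH 7.4, 0.05% IGEPAL, room temperature; 7-point titrations.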

Furin (Homo sapiens) = Furin (Homo sapiens) (UniProt P09958); assay: Furin counterscreen qHTS for Zika virus inhibitors (AID 1347149); note: nearly all actives have a fitted effect of over 70% in size; note: potency is the fitted concentration of half-maximal effect
Procedure, shortened: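 Fluorogenic cleavage of BOC-RVRR-AMC (2 microM final, Km ~15 µM) was monitored (ex 340, em 450 nm) at 37C after 15 min RT preincubation of 5 nM furin with compounds in HEPES pH 7.0 buffer with CaCl2 and Triton X-100. Percent inhibition was fitted to a 4-parameter Hill curve.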

[8] = tested on: Zika virus NS2B-NS3 protease (linked construct); assay: Confirmatory screen NINDS AMC qHTS for Zika virus inhibitors (AID 1347152); note: nearly all actives have a fitted effect of over 70% in size; note: potency is the fitted concentration of half-maximal effect
Procedure, shortened: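 Concentration-response confirmation used the NINDS linked protease (NS2B hydrophilic domain joined to NS3 protease domain), 1 nM, with a 15-min compound preincubation. Substrate, Nle-KRR-AMC at 10 microM, was read by UV fluorescence before and after 15 min.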

[9] = tested on: Zika virus NS2B-NS3 protease (unlinked complex); assay: Confirmatory screen GU AMC qHTS for Zika virus inhibitors (AID 1347153); note: nearly all actives have a fitted effect of over 70% in size
Procedure, shortened: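 Unlinked NS2B-NS3 complex (25 nM) in 10 mM Tris-HCl pH 8.0, 0.01% Tween 20 preincubated 15 min with compound, then 10 microM Bz-Nle-KRR-AMC (Km 18.3 µM). Fluorescence change over 15 min, normalized, Hill-fitted.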

Measured: Potency

Parathyroid hormone/parathyroid hormone-related peptide receptor (Homo sapiens), sequence (Q03431 whole entry, looked up): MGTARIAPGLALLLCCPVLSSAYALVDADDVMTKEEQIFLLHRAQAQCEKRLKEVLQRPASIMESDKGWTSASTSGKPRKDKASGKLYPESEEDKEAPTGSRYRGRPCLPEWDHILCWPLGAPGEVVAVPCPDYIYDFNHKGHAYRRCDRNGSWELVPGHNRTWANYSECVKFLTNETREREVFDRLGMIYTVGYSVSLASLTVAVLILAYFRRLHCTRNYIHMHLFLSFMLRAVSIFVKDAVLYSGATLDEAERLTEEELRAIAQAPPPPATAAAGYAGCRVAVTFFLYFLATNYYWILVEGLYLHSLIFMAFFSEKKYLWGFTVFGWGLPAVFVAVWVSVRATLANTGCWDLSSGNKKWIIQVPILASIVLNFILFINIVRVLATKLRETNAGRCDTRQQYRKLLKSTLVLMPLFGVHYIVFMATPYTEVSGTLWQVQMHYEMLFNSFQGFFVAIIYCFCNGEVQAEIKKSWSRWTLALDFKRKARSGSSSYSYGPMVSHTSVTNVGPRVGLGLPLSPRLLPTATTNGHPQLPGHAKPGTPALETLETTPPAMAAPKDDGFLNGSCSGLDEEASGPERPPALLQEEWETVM
Furin (Homo sapiens), sequence (P09958 whole entry, looked up): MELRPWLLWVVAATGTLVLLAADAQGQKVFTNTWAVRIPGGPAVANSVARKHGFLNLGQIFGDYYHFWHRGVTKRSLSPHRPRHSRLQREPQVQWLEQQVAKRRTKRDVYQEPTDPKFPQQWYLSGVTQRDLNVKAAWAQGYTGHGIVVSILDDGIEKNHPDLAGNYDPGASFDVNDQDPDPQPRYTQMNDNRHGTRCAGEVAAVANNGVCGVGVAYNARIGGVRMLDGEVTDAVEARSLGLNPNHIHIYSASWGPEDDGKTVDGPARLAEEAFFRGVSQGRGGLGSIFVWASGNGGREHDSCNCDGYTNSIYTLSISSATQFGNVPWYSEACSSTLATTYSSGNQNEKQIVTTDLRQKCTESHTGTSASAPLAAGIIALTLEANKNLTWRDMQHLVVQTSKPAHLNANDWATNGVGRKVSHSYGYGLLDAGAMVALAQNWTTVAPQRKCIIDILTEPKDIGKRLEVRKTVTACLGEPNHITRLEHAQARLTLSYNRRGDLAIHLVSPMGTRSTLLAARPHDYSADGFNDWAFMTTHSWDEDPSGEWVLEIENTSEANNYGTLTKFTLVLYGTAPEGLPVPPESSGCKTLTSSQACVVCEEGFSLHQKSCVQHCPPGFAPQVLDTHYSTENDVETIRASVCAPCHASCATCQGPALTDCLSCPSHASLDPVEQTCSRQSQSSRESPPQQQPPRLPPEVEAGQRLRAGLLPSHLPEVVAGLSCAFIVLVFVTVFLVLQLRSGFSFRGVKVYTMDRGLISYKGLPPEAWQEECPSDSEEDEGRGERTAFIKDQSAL
T1 sequence (P78324 whole entry, looked up): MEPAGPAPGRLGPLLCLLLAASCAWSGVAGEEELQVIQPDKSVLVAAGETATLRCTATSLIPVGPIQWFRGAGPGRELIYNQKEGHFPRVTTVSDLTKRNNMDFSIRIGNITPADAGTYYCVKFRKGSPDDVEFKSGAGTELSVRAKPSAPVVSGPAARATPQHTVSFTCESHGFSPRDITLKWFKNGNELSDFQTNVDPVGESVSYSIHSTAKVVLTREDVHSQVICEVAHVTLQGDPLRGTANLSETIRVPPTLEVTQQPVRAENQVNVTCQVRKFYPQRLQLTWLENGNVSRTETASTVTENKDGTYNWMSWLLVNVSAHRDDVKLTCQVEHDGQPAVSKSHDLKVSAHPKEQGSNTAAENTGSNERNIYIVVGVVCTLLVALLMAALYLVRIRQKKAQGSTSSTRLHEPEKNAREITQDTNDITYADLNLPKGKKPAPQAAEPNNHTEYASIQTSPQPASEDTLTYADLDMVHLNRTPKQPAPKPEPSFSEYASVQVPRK
T1 sequence (Q08722 whole entry, looked up): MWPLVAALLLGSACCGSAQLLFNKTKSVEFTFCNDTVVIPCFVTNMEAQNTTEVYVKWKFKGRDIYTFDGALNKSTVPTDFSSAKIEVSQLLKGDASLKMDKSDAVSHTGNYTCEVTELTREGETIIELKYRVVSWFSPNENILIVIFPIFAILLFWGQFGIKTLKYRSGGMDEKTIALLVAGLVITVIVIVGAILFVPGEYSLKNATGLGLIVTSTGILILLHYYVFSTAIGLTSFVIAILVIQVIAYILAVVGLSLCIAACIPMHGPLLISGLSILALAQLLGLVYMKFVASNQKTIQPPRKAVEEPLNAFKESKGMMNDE
N-terminal Xaa-Pro-Lys N-methyltransferase 1 (Homo sapiens), sequence (Q9BV86 whole entry, looked up): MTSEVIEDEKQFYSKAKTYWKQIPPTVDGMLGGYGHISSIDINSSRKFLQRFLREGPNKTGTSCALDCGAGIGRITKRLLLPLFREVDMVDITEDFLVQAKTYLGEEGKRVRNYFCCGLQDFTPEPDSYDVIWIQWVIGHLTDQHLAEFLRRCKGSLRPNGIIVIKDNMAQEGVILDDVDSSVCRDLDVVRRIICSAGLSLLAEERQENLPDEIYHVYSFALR

O=C(O)/C(=C/c1c(C(=O)O)[nH]c2cc(Cl)cc(Cl)c12)c1ccccc1
inactive: [1] | [2] | [3] | [4] | [5]

O=[N+]([O-])c1cccc2c(Br)[nH]nc12
inactive: [1] | [2] | [5]

CN1CCc2cc(Cl)c(O)cc2[C@@H](c2ccccc2)C1
inactive: [2] | [6] | [7] | [3]

c1ccc(CN2CCC3(CCCc4ccccc43)CC2)cc1
active: [4] 50.1 µM
inactive: [2] | [6] | [7] | [3] | [5]

CC#CCOC(=O)c1c(C)nc2sc3c(c2c1N)CCC(O)C3 (stereo not drawn)
inactive: [1] | [7] | [3]
active: [4] 56.2 µM

CC(=O)C(C)=O
inactive: [2] | [6] | [7] | [3] | [4] | [5]

O=c1[nH]c(=S)[nH]c(-c2ccccc2)c1Cc1c(O)ccc2ccccc12
inactive: [1] | [6] | Furin (Homo sapiens)
active: [4] 79.4 µM | [5] 7.52 µM

N#C/C(=C\c1ccc(O)c(O)c1)C(=O)NCCCNC(=O)/C(C#N)=C/c1ccc(O)c(O)c1
inactive: [1] | [3]
active: [5] 0.597 µM

CCCCCCC/C=C\CCCCCCCCC(=O)O
inactive: [1] | [6] | [7] | [4]
active: [5] 21.2 µM

CC(=O)SC1CC2=CC(=O)CC[C@]2(C)C2CC[C@@]3(C)C(CC[C@@]34CCC(=O)O4)C12 (stereo partly drawn)
inactive: [2] | [6] | [7] | [3] | [4] | [5]

CN(C)S(=O)(=O)c1ccc2c(c1)/C(=C/c1cc3c([nH]1)CCCC3)C(=O)N2
inactive: [1] | [7] | [3] | [4] | [5]

Cn1c(=O)c2[nH]c(-c3ccc(S(=O)(=O)O)cc3)nc2n(C)c1=O
inactive: [1] | [7] | [3] | [5]
active: [4] 12.6 µM | Furin (Homo sapiens) 12.1 µM | [8] 6.81 µM

O=C(O)CCC/C=C\C[C@@H]1[C@@H](/C=C/[C@H](O)C2Cc3ccccc3C2)[C@@H](F)C[C@@H]1O
inactive: [2] | [6] | [7] | [3] | [4]

O=c1[nH]c2cc(Cl)ccc2c(O)c1-c1ccc(Oc2ccccc2)cc1
inactive: [2] | [6] | [7] | [3] | [4]

Cc1nc(N=Nc2ccc(S(=O)(=O)O)cc2S(=O)(=O)O)c(COP(=O)(O)O)c(C=O)c1O
inactive: [1] | [2] | [3] | [4] | Furin (Homo sapiens) | [5]

N=C(N)SCCc1cnc[nH]1
inactive: [1] | [2] | [3] | [4] | [5]

Nc1ccc(N2C(=O)c3ccccc3C2=O)c(Cl)c1
inactive: [1] | [2] | [3] | [4] | [5]

O=c1[nH]c(=O)c2nc3ccccc3nc2[nH]1
active: [4] 56.2 µM | [5] 26.7 µM
inactive: [1] | [2]

NCCCCN
inactive: [2] | [6] | [7] | [3] | [4] | [5]

Nc1ccc2c3c(cccc13)C(=O)NC2=O
inactive: [1] | [7] | [3] | [4]

Cc1ccc([N+](=O)[O-])cc1S(=O)(=O)N(C)C
inactive: [1] | [2] | [3] | [4] | [5]

CCCn1c(=O)c2[nH]c(C3CCCC3)nc2n(CCC)c1=O
inactive: [2] | [6] | [7] | [3] | [4] | [5]

CCCn1c(=O)c2[nH]c(-c3ccc(S(=O)(=O)O)cc3)nc2n(CCC)c1=O
inactive: [1] | [7] | [3] | [4]

O=C1NC(=O)c2cc(Nc3ccccc3)c(Nc3ccccc3)cc21
inactive: [1] | [7] | [3] | Furin (Homo sapiens)

O=c1cc(-c2ccccc2)[nH]c2nc(Cl)ccc12
active: [4] 79.4 µM | [5] 11.9 µM
inactive: [1] | [3]

CC[C@@H]1Cc2cc(O)ccc2C2=C1c1ccc(O)cc1C[C@H]2CC
active: [4] 79.4 µM
inactive: [1] | [3]

Nc1ccc(-c2ccc3ccccc3n2)cc1
inactive: Furin (Homo sapiens) | [8] | [9]
